The panel holds about 83,000 compounds, 20% with a hit somewhere; the sample as a whole holds those more often.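 For each line, cells grew in 96-well plates with the test compound present at a single concentration for 48 hours.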 Activity calls are given as the source filed them. Rule for the calls: active = growth percent below 10; inactive = the rest.
Legend:
Assay in all cases: NCI-60 one-dose screen, 48 h (100 = growth as untreated, 0 = no growth, -100 = all killed)
Details in all cases: 10 µM unless noted
HCT-15 colon = test system: HCT-15 colon
HT29 colon = test system: HT29 colon
SNB-75 CNS = test system: SNB-75 CNS
SNB-19 CNS = test system: SNB-19 CNS
U251 CNS = test system: U251 CNS
PC-3 prostate = test system: PC-3 prostate
SK-MEL-5 melanoma = test system: SK-MEL-5 melanoma
UACC-62 melanoma = test system: UACC-62 melanoma
LOX IMVI melanoma = test system: LOX IMVI melanoma
SK-MEL-28 melanoma = test system: SK-MEL-28 melanoma

Measured: growth

FC(F)(F)c1cc2c(Cl)ncnc2n1CCN1CCOCC1
active: HCT-15 colon 2.39% | LOX IMVI melanoma -12.7%
inactive: HT29 colon 81.2% | SNB-75 CNS 53.5% | SNB-19 CNS 43.4% | U251 CNS 78.5% | PC-3 prostate 88.2% | SK-MEL-5 melanoma 88.2% | UACC-62 melanoma 64.7% | SK-MEL-28 melanoma 74.1%

CC1CCc2c(sc3nc(SCC(=O)c4cccc(Br)c4)n(-c4ccccc4)c(=O)c23)C1 (stereo not given)
inactive: HCT-15 colon 41% | HT29 colon 21.6% | SNB-75 CNS 54.9% | SNB-19 CNS 64.8% | PC-3 prostate 56.6% | SK-MEL-5 melanoma 66% | UACC-62 melanoma 89.8% | LOX IMVI melanoma 45.2% | SK-MEL-28 melanoma 73.5%
active: U251 CNS -25.5%

Nc1nn2c(-c3cc4cc(Br)ccc4oc3=O)ccnc2c1N=Nc1ccc(S(N)(=O)=O)cc1
inactive: HCT-15 colon 103% | HT29 colon 92.4% | SNB-75 CNS 116% | SNB-19 CNS 41.6% | U251 CNS 28.1% | PC-3 prostate 87.5% | SK-MEL-5 melanoma 63.7% | UACC-62 melanoma 83.7% | LOX IMVI melanoma 63.8% | SK-MEL-28 melanoma 80.7%

CCN1CCN(Cc2ccc(C(=O)Nc3cccc(Nc4ccc5c(OC)cccc5n4)c3)cc2C(F)(F)F)CC1
active: HCT-15 colon -83.3% | HT29 colon -67.6% | SNB-75 CNS -89.7% | SNB-19 CNS -99.7% | U251 CNS -80.9% | PC-3 prostate -38.6% | SK-MEL-5 melanoma -99.2% | UACC-62 melanoma -95.1% | LOX IMVI melanoma -92.1% | SK-MEL-28 melanoma -100%

O=C(O)CC1S/C(=N/N=C/c2nc3ccccc3s2)NC1=O (stereo not given)
inactive: HCT-15 colon 76.5% | HT29 colon 114% | SNB-75 CNS 96.9% | SNB-19 CNS 96.3% | U251 CNS 89.8% | PC-3 prostate 103% | SK-MEL-5 melanoma 96.9% | UACC-62 melanoma 114% | LOX IMVI melanoma 100% | SK-MEL-28 melanoma 117%

Cc1ccc2nc(NC(=O)Nc3cccc(Cl)c3)sc2c1
inactive: HCT-15 colon 92% | HT29 colon 104% | SNB-75 CNS 108% | SNB-19 CNS 103% | U251 CNS 111% | PC-3 prostate 92.4% | SK-MEL-5 melanoma 97.2% | UACC-62 melanoma 91.2% | LOX IMVI melanoma 88.1% | SK-MEL-28 melanoma 112%

COc1ccc(NC(=O)CSc2nnc(-c3ccc(-c4nc5ccccc5[nH]4)cc3)o2)cc1
inactive: HCT-15 colon 18.2% | HT29 colon 18% | SNB-75 CNS 63.4% | PC-3 prostate 25.1% | SK-MEL-5 melanoma 14% | UACC-62 melanoma 17.8%
active: SNB-19 CNS -5.58% | U251 CNS -68.2% | LOX IMVI melanoma -63.9% | SK-MEL-28 melanoma -72.3%

CN(CCSSCCN1CCOCC1)C(=O)Oc1cc2c(c3ccccc13)[C@H](CCl)CN2C(=O)c1cc2cc(OCCCN3CCC3)ccc2[nH]1
active: HCT-15 colon -49.3% | HT29 colon -40.5% | SNB-75 CNS -46% | SNB-19 CNS -100% | U251 CNS -60.3% | PC-3 prostate -21.9% | SK-MEL-5 melanoma -89.6% | UACC-62 melanoma -72.7% | LOX IMVI melanoma -73% | SK-MEL-28 melanoma -58%

COc1ccc(NC(=O)NN2C(=O)c3ccccc3N(C)C2c2ccc(OC)cc2)cc1 (stereo not given)
inactive: HCT-15 colon 103% | HT29 colon 109% | SNB-75 CNS 91% | SNB-19 CNS 94% | U251 CNS 105% | PC-3 prostate 89.2% | SK-MEL-5 melanoma 92.6% | UACC-62 melanoma 78.1% | LOX IMVI melanoma 98.1% | SK-MEL-28 melanoma 102%

O=C(CSc1nc2sc3c(c2c(=O)n1-c1ccc(Cl)cc1)CCCC3)N/N=C/C=C/c1ccccc1
inactive: SNB-19 CNS 27% | LOX IMVI melanoma 31.7%
active: HCT-15 colon -57.6% | HT29 colon -19.3% | SNB-75 CNS -23.2% | U251 CNS -76.4% | PC-3 prostate -17.4% | SK-MEL-5 melanoma -95.2% | UACC-62 melanoma -79.9% | SK-MEL-28 melanoma -80.1%

CCCn1c(NC(=O)c2cccc(C(N)=O)c2)nc2cc(CN3CCCCC3)ccc21
inactive: HCT-15 colon 77.9% | HT29 colon 87.1% | SNB-75 CNS 133% | SNB-19 CNS 113% | U251 CNS 116% | PC-3 prostate 77% | SK-MEL-5 melanoma 88% | UACC-62 melanoma 113% | LOX IMVI melanoma 96.5% | SK-MEL-28 melanoma 112%

COc1ccc(N=Nc2c(N)nn3c(-c4ccc(OC)c(OC)c4)ccnc23)cc1
inactive: HCT-15 colon 91.7% | HT29 colon 68.5% | SNB-75 CNS 82.3% | SNB-19 CNS 74.1% | U251 CNS 69.3% | PC-3 prostate 87.5% | SK-MEL-5 melanoma 77.4% | UACC-62 melanoma 64.3% | LOX IMVI melanoma 86.1% | SK-MEL-28 melanoma 86.4%

CCOc1ccc(-c2cc(-c3cc(C(C)C)c(O)cc3C)nn2-c2ccc(S(N)(=O)=O)cc2)cc1
inactive: HT29 colon 98.5% | SNB-75 CNS 32.6% | SNB-19 CNS 49% | U251 CNS 27.8% | PC-3 prostate 42.4% | SK-MEL-5 melanoma 26.3% | UACC-62 melanoma 24% | LOX IMVI melanoma 17.9% | SK-MEL-28 melanoma 58.5%
active: HCT-15 colon 4.81%

COc1ccc2[nH]c(=O)c(CSc3ccccc3Nc3nccc(-c4ccc5c(c4)OCO5)n3)cc2c1
inactive: HCT-15 colon 74.3% | HT29 colon 75.2% | SNB-75 CNS 71.8% | SNB-19 CNS 81.6% | U251 CNS 88.6% | PC-3 prostate 68.1% | SK-MEL-5 melanoma 58.9% | UACC-62 melanoma 79.2% | LOX IMVI melanoma 89.6% | SK-MEL-28 melanoma 95.9%

Cc1ccc(C(=O)Nc2cc(-c3ccccc3)cc(C(F)(F)F)c2)cc1C#Cc1cnc2cccnn12
inactive: HCT-15 colon 57.7% | HT29 colon 34.8% | SNB-75 CNS 112% | SNB-19 CNS 92.3% | U251 CNS 74.9% | PC-3 prostate 65.8% | SK-MEL-5 melanoma 26% | UACC-62 melanoma 46.1% | LOX IMVI melanoma 39.4% | SK-MEL-28 melanoma 52.9%

FC(F)(F)c1cc2c(Cl)ncnc2n1CCC1CCOCC1
active: HCT-15 colon -37.7% | SNB-75 CNS -91.1% | SNB-19 CNS -99% | U251 CNS -14.4% | PC-3 prostate 2.75% | SK-MEL-5 melanoma -83.7% | UACC-62 melanoma -34.5% | LOX IMVI melanoma -97% | SK-MEL-28 melanoma -0.403%
inactive: HT29 colon 48.5%
